Screening data as filed in PubChem.
This is a sample that favours compounds with a hit; in the whole collection about 3.8% have one here.
HT1080 IDH1KD tx = qHTS for induction of synthetic lethality in tumor cells producing 2HG: qHTS for the HT-1080-IDH1KD cell line; AID 686971, 2013; Potency, µM (titrated, usually from 46.1 µM), most hits filed as cytotoxic; HT-1080 IDH1 knockdown viability, ATP luminescence, 48 h; hit rate 2% among 360,000
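Assay cells: HT-1080 with IDH1 knockdown, 750 per well, RPMI/5% FBS. Exposure: 48 h at 37 °C following 2 h pre-incubation. Read: CellTiter-Glo luminescence; fitted concentration-response, curve class assigned.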
HT1080NT lethal = qHTS for induction of synthetic lethality in tumor cells producing 2HG: qHTS for the HT-1080-NT fibrosarcoma cell line | HT-1080-NT fibrosarcoma viability, CellTiter-Glo ATP luminescence, 48 h | Potency, µM (titrated, usually from 46.1 µM), usual class: cytotoxic | hit rate 1.6% among 360,000;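 note: NT is the 2HG producing partner of a matched IDH1 knockdown line; nearly all actives have a fitted effect of over 55% in size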
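HT-1080-NT; 750 cells/well; 5% FBS RPMI; 48 h compound, 37 degrees C; CellTiter-Glo luminescence; curve fitting and curve-class assignment.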
S2 tox = Viability Counterscreen for Primary qHTS for Inhibitors of ATXN expression; Potency, µM (series often up to 56.7 µM), most hits filed as cytotoxic; hit rate 0.49% among 400,000; S2 cells (HEK-293 line with an ATXN2-luciferase reporter) viability, CellTiter-Fluor protease fluorescence, 24 h; note: nearly all actives have a fitted effect of over 40% in size
ATXN2 expr inh = Primary qHTS for Inhibitors of ATXN expression; HEK-293 ATXN2-luciferase reporter, luminescence, 24 h; Potency, µM (highest dose often 57 µM), usual class: inhibitors; hit rate 0.72% among 360,000; AID 1745845, 2022; note: nearly all actives have a fitted effect of over 55% in size
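qHTS (up to 57 uM final) was run with 24 h compound exposure of reporter cells at 37 °C. Each well was multiplexed: SteadyGlo luminescence measured ATXN2-luciferase expression after a fluorogenic Gly-Phe-AFC viability readout (25 uM final).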
HepG2 tox = qHTS for Inhibitors of TGF-b: Cytotox Counterscreen; Potency, µM (titrated, usually from 46.1 µM), most hits filed as cytotoxic; HepG2 CAGA-GFP viability, ATP luminescence, 18 h; hit rate 0.76% among 410,000
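CellTiter-Glo luminescence gave cytotoxicity after 18 hours at 37 degrees C. The cells were HepG2 CAGA-GFP in 1% FBS DMEM, stimulated with 500 pg/mL TGF-beta after compound addition. %Activity was normalised to no-cell wells (complete cell-killing) and DMSO (no toxicity), and curves were fitted and classified.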
TGFb inhibitor = qHTS for Inhibitors of TGF-b. HepG2 CAGA-GFP TGF-b/SMAD3 reporter, GFP fluorescence, 18 h; TGF-beta stimulated, 500 pg/mL final. Potency, µM (titrated, usually from 46.1 µM), usual class: inhibitors. hit rate 1.2% among 410,000; note: nearly all actives have a fitted effect of over 65% in size
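HEPG2 CAGA-GFP reporter cells (1000/well, DMEM with 1% FBS) received compounds, then recombinant TGF-beta at 500 pg/mL final for 18 hours at 37 degrees C. Per-cell GFP summed per well was normalised to unstimulated and stimulated DMSO controls before curve fitting.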
Of the large screens only hits and unclear results are named; the others gave an inactive call; ! = repeats disagree. Calls come from the whole dose curve; as a rule, active = well fitted curve in the direction sought with a large enough effect; inconclusive = small, poorly fitted or top-dose-only effect, or another doubt; inactive = no such curve, though single readings can be large; an effect the other way counts as inactive or inconclusive.

O=S(=O)(CCSc1nc2ccccc2s1)c1nc2ccccc2s1	HT1080 IDH1KD tx 21µM, HT1080NT lethal 21µM, S2 tox 16µM, ATXN2 expr inh inconclusive, TGFb inhibitor inconclusive
CCn1c(Sc2ccc([N+](=O)[O-])cn2)nnc1-c1ccco1	HT1080 IDH1KD tx 18.4µM, HT1080NT lethal 11.6µM, TGFb inhibitor inconclusive
COc1ccc(NC(=O)c2ccc3c(c2)CCN3S(=O)(=O)c2ccc(C)cc2)cc1Cl	none (no result: HT1080 IDH1KD tx, HT1080NT lethal)
Cc1ccc(CNC(=O)CN(c2ccc(C(C)C)cc2)S(=O)(=O)c2c(C)n[nH]c2C)cc1	ATXN2 expr inh inconclusive, TGFb inhibitor 11µM (no result: HT1080 IDH1KD tx, HT1080NT lethal, S2 tox)
CC(O)/C=C/c1ccc2ccccc2n1 (stereo not drawn)	HT1080 IDH1KD tx 11.2µM, HT1080NT lethal inconclusive, S2 tox inconclusive
C(=C\c1ccnc2ccccc12)/c1cccs1	TGFb inhibitor inconclusive (no result: HT1080 IDH1KD tx, HT1080NT lethal, S2 tox, ATXN2 expr inh)
Nc1cccc(/C=C2\C=Cc3ccccc32)c1	none (no result: HT1080 IDH1KD tx, HT1080NT lethal, S2 tox, ATXN2 expr inh)
Cc1cc(NC(=O)CSc2nc3c(sc4ccccc43)c(=O)n2CCCN2CCOCC2)n[nH]1	S2 tox inconclusive, ATXN2 expr inh 1.4µM
COc1ccc(C(=O)C[n+]2cc(Br)cc(Br)c2)cc1	none (no result: HT1080 IDH1KD tx, HT1080NT lethal, S2 tox, ATXN2 expr inh)
CN(C)c1ccc(/C=C/c2ccnc3ccccc23)cc1O	none (no result: HT1080 IDH1KD tx, HT1080NT lethal, S2 tox, ATXN2 expr inh)
O=C(Nc1nnc(C2CC2)o1)c1ccc(S(=O)(=O)N2CCCc3ccccc32)cc1	HT1080 IDH1KD tx inconclusive, HT1080NT lethal inconclusive, S2 tox inconclusive, ATXN2 expr inh 16µM, TGFb inhibitor inconclusive
N#Cc1nc(NCC(F)F)nc(Nc2cc(F)cc(F)c2)n1	S2 tox inconclusive, ATXN2 expr inh 11µM, TGFb inhibitor 16µM (no result: HT1080 IDH1KD tx, HT1080NT lethal)
COc1ccc(Cc2c(-c3cccc(Cl)c3)nc3ccc(Br)cn23)c(C)c1	S2 tox inconclusive, TGFb inhibitor inconclusive
CC(C)CC(=O)/C(=C\c1ccc(Cl)cc1Cl)n1cncn1	HT1080 IDH1KD tx 2.9µM, HT1080NT lethal 5.8µM, S2 tox inconclusive, HepG2 tox 7.9µM, TGFb inhibitor 7.1µM (no result: ATXN2 expr inh)
CC1Cc2cc(S(=O)(=O)N(C)c3ccc(Br)cc3)ccc2N1C(=O)C1CC1 (stereo not drawn)	none (no result: HT1080 IDH1KD tx, HT1080NT lethal)
C=CCS(=O)(=O)c1nc2ccccc2s1	ATXN2 expr inh inconclusive, HepG2 tox 10µM, TGFb inhibitor 18µM (no result: S2 tox)
CCC1CC=CC2C1C(=O)N(Cc1ccccc1)C2c1cc(C)ccc1F (stereo not drawn)	TGFb inhibitor inconclusive (no result: HT1080 IDH1KD tx, HT1080NT lethal, S2 tox, ATXN2 expr inh)
CCOc1nc(C#N)nc(N2CCOCC2)n1	TGFb inhibitor inconclusive (no result: HT1080 IDH1KD tx, HT1080NT lethal, S2 tox, ATXN2 expr inh)
O=c1cc(C(F)(F)F)[nH]c2ccc(OC(F)(F)F)cc12	HT1080 IDH1KD tx 21µM, HT1080NT lethal inconclusive, ATXN2 expr inh inconclusive, TGFb inhibitor inconclusive
COc1cc(C2Nc3ccc4ncccc4c3C3=C2C(=O)CCC3)ccc1O (stereo not drawn)	HT1080 IDH1KD tx 5.8µM, HT1080NT lethal inconclusive, S2 tox inconclusive
O=C1CN(C(=O)c2ccc(Cl)cc2Cl)C(c2ccc(F)cc2)c2cc(F)ccc2N1 (stereo not drawn)	S2 tox inconclusive (no result: HT1080 IDH1KD tx, HT1080NT lethal)
CC(=O)c1cccc(NC(=O)Cc2cccs2)c1	none
CCOC(=O)CSc1cc(-c2ccccc2)nc2ncnn12	HT1080 IDH1KD tx 18µM, HT1080NT lethal inconclusive, S2 tox inconclusive
CCC1=Nc2cc(C(=O)N3CCCCC3)ccc2Sc2ccc(C)cc21	S2 tox 32µM, ATXN2 expr inh inconclusive
CC(C)(C)n1ncc2c(=O)n(Cc3ccc(F)c(C(F)(F)F)c3)cnc21	TGFb inhibitor inconclusive (no result: HT1080 IDH1KD tx, HT1080NT lethal, S2 tox, ATXN2 expr inh)
Cc1nc2ccccn2c1-c1csc(NCc2ccco2)n1	S2 tox inconclusive
